Counter-ions that a name gives are not always drawn.
Columns and labels:
HCC1937 = test: relative cell viability, compound + RSL3, vs DMSO (fraction of DMSO control); higher = less growth inhibition; details: 72 h
MDA-MB-231 = test: as above; details: 72 h
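Also: breast cancer cell viability read out with the CCK-8 kit after co-treatment of each compound with the ferroptosis inducer RSL3.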

| SMILES | relative cell viability (HCC1937) | relative cell viability (MDA-MB-231) |
| --- | --- | --- |
| CC(=O)O[C@H](CC=C(C)C)C1=CC(=O)c2c(O)ccc(O)c2C1=O [Acetyl shikonin] + COC(=O)c1ccc([C@H]2c3[nH]c4ccccc4c3C[C@H](C(=O)OC)N2C(=O)CCl)cc1 [RSL3] | 0.665 | 0.681 |
| CC(C)(O)c1ccccc1CC[C@@H](SCC1(CC(=O)O)CC1)c1cccc(/C=C/c2ccc3ccc(Cl)cc3n2)c1 [Montelukast] + COC(=O)c1ccc([C@H]2c3[nH]c4ccccc4c3C[C@H](C(=O)OC)N2C(=O)CCl)cc1 [RSL3] | 0.589 | 0.484 |
| CC(C)OC(=O)C(C(=O)OC(C)C)=C1SC=CS1 [Malotilate] + COC(=O)c1ccc([C@H]2c3[nH]c4ccccc4c3C[C@H](C(=O)OC)N2C(=O)CCl)cc1 [RSL3] | 0.337 | 0.547 |
| Cc1c(C(=O)Nc2ccc(CO)cc2)nnn1Cc1ccc(Cl)c(Cl)c1 + COC(=O)c1ccc([C@H]2c3[nH]c4ccccc4c3C[C@H](C(=O)OC)N2C(=O)CCl)cc1 [RSL3] | 0.406 | 0.573 |
| C[C@H](CCC(=O)O)[C@H]1CC[C@H]2[C@@H]3C[C@H](O)[C@@H]4C[C@H](O)CC[C@]4(C)[C@H]3CC[C@]12C [Hyodeoxycholic acid] + COC(=O)c1ccc([C@H]2c3[nH]c4ccccc4c3C[C@H](C(=O)OC)N2C(=O)CCl)cc1 [RSL3] | 0.829 | 0.611 |
| CCCCCCCCCCCC1=C(O)C(=O)C=C(O)C1=O [Embelin] + COC(=O)c1ccc([C@H]2c3[nH]c4ccccc4c3C[C@H](C(=O)OC)N2C(=O)CCl)cc1 [RSL3] | 0.458 | 0.471 |
| CCC(=O)O[C@]1(C(=O)CCl)[C@@H](C)C[C@H]2[C@@H]3C[C@H](F)C4=CC(=O)C=C[C@]4(C)[C@@]3(F)[C@@H](O)C[C@@]21C [Halobetasol Propionate] + COC(=O)c1ccc([C@H]2c3[nH]c4ccccc4c3C[C@H](C(=O)OC)N2C(=O)CCl)cc1 [RSL3] | 0.393 | 0.592 |
| O=C(Nc1cnccc1Cl)N1CCN(Cc2ccc3c(c2)OC(F)(F)O3)CC1 + COC(=O)c1ccc([C@H]2c3[nH]c4ccccc4c3C[C@H](C(=O)OC)N2C(=O)CCl)cc1 [RSL3] | 0.338 | 0.568 |
| Cc1cc(=O)oc2c(O)c(O)ccc12 [7,8-Dihydroxy-4-methylcoumarin] + COC(=O)c1ccc([C@H]2c3[nH]c4ccccc4c3C[C@H](C(=O)OC)N2C(=O)CCl)cc1 [RSL3] | 0.539 | 0.7 |
| O=P(O)(O)OC(CO)CO [β-Glycerol phosphate disodium salt pentahydrate] + COC(=O)c1ccc([C@H]2c3[nH]c4ccccc4c3C[C@H](C(=O)OC)N2C(=O)CCl)cc1 [RSL3] | 0.343 | 0.56 |
| CCOC(=O)N1c2ccc(C(F)(F)F)cc2[C@@H](N(Cc2cc(C(F)(F)F)cc(C(F)(F)F)c2)C(=O)OC)C[C@H]1CC [Torcetrapib] + COC(=O)c1ccc([C@H]2c3[nH]c4ccccc4c3C[C@H](C(=O)OC)N2C(=O)CCl)cc1 [RSL3] | 0.642 | 0.458 |
| CC(C)(C)N1C(=O)C(Nc2ccc(N3CCCCC3)cc2)=C(c2ccccc2)S1(=O)=O + COC(=O)c1ccc([C@H]2c3[nH]c4ccccc4c3C[C@H](C(=O)OC)N2C(=O)CCl)cc1 [RSL3] | 0.686 | 0.69 |
| CC(C)[C@H]1CC[C@H](C(=O)N[C@H](Cc2ccccc2)C(=O)O)CC1 [Nateglinide] + COC(=O)c1ccc([C@H]2c3[nH]c4ccccc4c3C[C@H](C(=O)OC)N2C(=O)CCl)cc1 [RSL3] | 0.594 | 0.487 |
| C=C[C@H]1CN2CC[C@H]1C[C@@H]2[C@@H](O)c1ccnc2ccc(OC)cc12 [Quinidine sulfate] + COC(=O)c1ccc([C@H]2c3[nH]c4ccccc4c3C[C@H](C(=O)OC)N2C(=O)CCl)cc1 [RSL3] | 0.439 | 0.673 |
| Nc1ncnc2c1ncn2[C@@H]1O[C@H](COP(=O)(O)O)[C@@H](O)[C@H]1O [Adenosine 5'-monophosphate] + COC(=O)c1ccc([C@H]2c3[nH]c4ccccc4c3C[C@H](C(=O)OC)N2C(=O)CCl)cc1 [RSL3] | 0.597 | 0.485 |
| CCCCCCCCCCCCCCCC(=O)NCCO [Palmidrol] + COC(=O)c1ccc([C@H]2c3[nH]c4ccccc4c3C[C@H](C(=O)OC)N2C(=O)CCl)cc1 [RSL3] | 0.655 | 0.77 |
| O=C(Nc1cccnn1)N1CCC(=Cc2cccc(Oc3ccc(C(F)(F)F)cn3)c2)CC1 + COC(=O)c1ccc([C@H]2c3[nH]c4ccccc4c3C[C@H](C(=O)OC)N2C(=O)CCl)cc1 [RSL3] | 0.686 | 0.601 |
| CC(C)n1c(/C=C/C(O)CC(O)CC(=O)O)c(-c2ccc(F)cc2)c2ccccc21 (stereo not given) [Fluvastatin sodium salt] + COC(=O)c1ccc([C@H]2c3[nH]c4ccccc4c3C[C@H](C(=O)OC)N2C(=O)CCl)cc1 [RSL3] | 0.504 | 0.547 |

| SMILES | relative cell viability (HCC1937) | relative cell viability (MDA-MB-231) |
| --- | --- | --- |
| CN(CCOc1ccc(CC2SC(=O)NC2=O)cc1)c1ccccn1 (stereo not given) [Rosiglitazone] + COC(=O)c1ccc([C@H]2c3[nH]c4ccccc4c3C[C@H](C(=O)OC)N2C(=O)CCl)cc1 [RSL3] | 1.26 | 0.646 |
| CCCCC[C@H](O)CC(=O)CCc1ccc(O)c(OC)c1 [6-Gingerol] + COC(=O)c1ccc([C@H]2c3[nH]c4ccccc4c3C[C@H](C(=O)OC)N2C(=O)CCl)cc1 [RSL3] | 0.298 | 0.483 |
| CCC(=O)O[C@]1(C(=O)SCF)[C@H](C)C[C@H]2[C@@H]3C[C@H](F)C4=CC(=O)C=C[C@]4(C)[C@@]3(F)[C@@H](O)C[C@@]21C [Fluticasone propionate] + COC(=O)c1ccc([C@H]2c3[nH]c4ccccc4c3C[C@H](C(=O)OC)N2C(=O)CCl)cc1 [RSL3] | 0.751 | 0.566 |
| O=C(Nc1ccccc1)N1CCN(c2nc(-c3ccccc3)ns2)CC1 + COC(=O)c1ccc([C@H]2c3[nH]c4ccccc4c3C[C@H](C(=O)OC)N2C(=O)CCl)cc1 [RSL3] | 0.281 | 0.406 |
| CCN(CC)CCN(Cc1ccc(-c2ccc(C(F)(F)F)cc2)cc1)C(=O)Cn1c(SCc2ccc(F)cc2)nc(=O)c2c1CCC2 [Darapladib] + COC(=O)c1ccc([C@H]2c3[nH]c4ccccc4c3C[C@H](C(=O)OC)N2C(=O)CCl)cc1 [RSL3] | 0.0907 | 0.232 |
| Nc1ncnc2c1ncn2C1OC(COP(=O)(O)O)C(O)C1O (stereo not given) [Adenosine 5'-monophosphate monohydrate] + COC(=O)c1ccc([C@H]2c3[nH]c4ccccc4c3C[C@H](C(=O)OC)N2C(=O)CCl)cc1 [RSL3] | 0.932 | 0.622 |
| CCCc1cc(-c2nc(-c3ccc(NS(C)(=O)=O)cc3)cs2)ccn1 + COC(=O)c1ccc([C@H]2c3[nH]c4ccccc4c3C[C@H](C(=O)OC)N2C(=O)CCl)cc1 [RSL3] | 0.322 | 0.551 |
| CC[C@H](C)C(=O)O[C@H]1CCC=C2C=C[C@H](C)[C@H](CC[C@@H]3C[C@@H](O)CC(=O)O3)[C@H]21 [Mevastatin] + COC(=O)c1ccc([C@H]2c3[nH]c4ccccc4c3C[C@H](C(=O)OC)N2C(=O)CCl)cc1 [RSL3] | 0.707 | 0.369 |
| Cn1nc(C(=O)N(Cc2ccccc2)Cc2ccc(C(=O)O)cc2)c2c1-c1cc(Cl)ccc1OC2 [Nidufexor] + COC(=O)c1ccc([C@H]2c3[nH]c4ccccc4c3C[C@H](C(=O)OC)N2C(=O)CCl)cc1 [RSL3] | 0.488 | 0.673 |
| O=S(=O)(c1ccccc1)N(CC(F)(F)F)c1ccc(C(O)(C(F)(F)F)C(F)(F)F)cc1 + COC(=O)c1ccc([C@H]2c3[nH]c4ccccc4c3C[C@H](C(=O)OC)N2C(=O)CCl)cc1 [RSL3] | 0.36 | 0.638 |
| O=C(O)CN(CC(=O)O)c1ccccc1OCCOc1ccccc1N(CC(=O)O)CC(=O)O + COC(=O)c1ccc([C@H]2c3[nH]c4ccccc4c3C[C@H](C(=O)OC)N2C(=O)CCl)cc1 [RSL3] | 0.308 | 0.581 |
| NC(=O)c1ncn([C@@H]2O[C@H](CO)[C@@H](O)[C@H]2O)c1N [AICAR (Acadesine)] + COC(=O)c1ccc([C@H]2c3[nH]c4ccccc4c3C[C@H](C(=O)OC)N2C(=O)CCl)cc1 [RSL3] | 0.646 | 0.584 |
| O=C(OC(C(F)(F)F)C(F)(F)F)N1CCC(C(O)(c2ccc3c(c2)OCO3)c2ccc3c(c2)OCO3)CC1 + COC(=O)c1ccc([C@H]2c3[nH]c4ccccc4c3C[C@H](C(=O)OC)N2C(=O)CCl)cc1 [RSL3] | 0.551 | 0.551 |
| COc1ccc(N(C(=O)Nc2c(C)cccc2C)c2cc(Nc3ccc(N4CCN(C)CC4)cc3)ncn2)c(OC)c1 + COC(=O)c1ccc([C@H]2c3[nH]c4ccccc4c3C[C@H](C(=O)OC)N2C(=O)CCl)cc1 [RSL3] | 0.624 | 0.576 |
| CC(C)(C)NC(=O)[C@H]1CC[C@H]2[C@@H]3CC[C@H]4NC(=O)C=C[C@]4(C)[C@H]3CC[C@]12C [Finasteride] + COC(=O)c1ccc([C@H]2c3[nH]c4ccccc4c3C[C@H](C(=O)OC)N2C(=O)CCl)cc1 [RSL3] | 0.885 | 0.645 |
| NC(CO)C(=O)O (racemic) [DL-Serine] + COC(=O)c1ccc([C@H]2c3[nH]c4ccccc4c3C[C@H](C(=O)OC)N2C(=O)CCl)cc1 [RSL3] | 0.399 | 0.594 |
| O=C1c2cc(CO)cc(O)c2C(=O)c2c(O[C@@H]3O[C@H](CO)[C@@H](O)[C@H](O)[C@H]3O)cccc21 [Aloe-emodin-8-O-beta-D-glucopyranoside] + COC(=O)c1ccc([C@H]2c3[nH]c4ccccc4c3C[C@H](C(=O)OC)N2C(=O)CCl)cc1 [RSL3] | 0.368 | 0.544 |

Source: the supplement of paper PMC9492666
